# Screens: PubChem, The Scripps Research Institute Molecular Screening Center
# MsrA act – activators of bovine methionine sulfoxide reductase A | purified bovine MsrA, absorbance read-out | activation, % at 10.6 µM | 360,000 compounds, 0.3% hits; in the data active = activation above about 7.5%;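 note: 0% = vehicle and 100% = reference activator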
# rCAG binder – molecules binding r(CAG) RNA repeats | r(CAG) RNA repeat, TO-PRO-1 dye displacement fluorescence | inhibition, % at 3 µM | 370,000 compounds, 1.3% hits | AID 651821;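 active = inhibition above the plate cutoff, the mean of all test compounds on that plate plus 3 SD, cut at about 35% in these data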;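 note: 0% = DMSO alone and 100% = 100 µM mitoxantrone as full dye displacement; higher means more dye released from RNA so lower well fluorescence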
# MsrA inhibitor – bovine MsrA inhibition; inhibition, % at 15.5 µM; 360,000 compounds, 0.75% hits; purified bovine MsrA, absorbance read-out; AID 651718; in the data active = inhibition above about 4.5%;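 note: 0% = vehicle wells with enzyme and 100% = reference inhibitor wells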
# sPLA2-III inh – Blocks human group III sPLA2 activity | QFRET BODIPY PC-A2 liposome hydrolysis, fluorescence | inhibition, % at 12.2 µM | 370,000 compounds, 0.56% hits | AID 743126;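 active = inhibition above mean plus 3 SD of compounds lying within the high and low control bounds, cut at about 19% in these data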;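 note: 0% = median of test compound wells and 100% = no enzyme DMSO wells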
# Target sequence (Q9NZ20 whole entry, looked up): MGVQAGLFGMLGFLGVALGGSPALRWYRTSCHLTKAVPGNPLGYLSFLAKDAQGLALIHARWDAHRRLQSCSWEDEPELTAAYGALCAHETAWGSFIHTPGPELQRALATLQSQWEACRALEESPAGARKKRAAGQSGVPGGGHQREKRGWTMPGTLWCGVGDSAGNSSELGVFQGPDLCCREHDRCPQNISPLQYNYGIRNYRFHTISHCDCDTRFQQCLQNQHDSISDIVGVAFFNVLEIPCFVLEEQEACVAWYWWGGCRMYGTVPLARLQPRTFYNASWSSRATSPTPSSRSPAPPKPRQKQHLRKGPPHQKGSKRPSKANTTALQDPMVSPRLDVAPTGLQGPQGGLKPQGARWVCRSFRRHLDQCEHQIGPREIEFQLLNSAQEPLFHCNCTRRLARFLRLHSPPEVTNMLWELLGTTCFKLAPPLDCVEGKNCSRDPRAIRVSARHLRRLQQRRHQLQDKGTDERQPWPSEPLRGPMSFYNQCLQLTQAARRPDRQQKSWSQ
# rCAG binder conf – r(CAG) RNA repeat binding, confirmation. TO-PRO-1 dye displacement fluorescence. inhibition, % at 3 µM. 4,300 compounds, 70% hits. AID 652065. shares compounds with rCAG binder;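 active = inhibition above a per-plate cutoff, the mean inhibition of sample wells plus 3 SD, cut at about 35% in these data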;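 note: loss of TO-PRO-1 fluorescence as compound displaces dye from 1x1 AA loop RNA; 0% = DMSO only wells and 100% = 100 µM mitoxantrone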
# DNA CAG counter – counter-screen for rCAG RNA binders: DNA CAG dye complex inhibitors; shares compounds with rCAG binder; d(CAG) DNA oligo TO-PRO-1 dye displacement, fluorescence; inhibition, % at 3 µM; 4,300 compounds, 94% hits;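 active = inhibition above its plate's cutoff, the mean test-well inhibition plus 3 SD, cut at about 4.8% in these data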;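 note: 0% = DNA dye mix with DMSO and 100% = 100 µM mitoxantrone; hits displace the dye from DNA and so lower well fluorescence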
# * hit, by the source's call; nt = no result shown. A selection: hits, their analogues and other compounds. The true share with any hit is near 2.8%.
SMILES,MsrA act,rCAG binder,MsrA inhibitor,sPLA2-III inh,rCAG binder conf,DNA CAG counter
O=C(CCN1C(=O)/C(=C\C=C\c2ccccc2)SC1=S)Nc1cccc(C(=O)O)c1,-3,86*,1,-25,84*,54*
C=CCN(CC=C)C(=S)NC(=O)c1ccc(OC)c(Br)c1,1,nt,nt,nt,nt,nt
C#CCN1C(=O)S/C(=C\c2ccc(-c3ccc(C(=O)O)cc3C)o2)C1=O,-4,48*,2,-12,43*,16*
O=C(O)c1ccccc1NS(=O)(=O)c1cccc(NS(=O)(=O)c2cc(Br)ccc2Br)c1,-2,69*,-1,-62,61*,22*
Cc1ccc(/C=N/NC(=O)c2cccnc2)o1,-3,2,3,0,nt,nt
Cc1nn(-c2cccc(C(F)(F)F)c2)c(Cl)c1/C=N/Nc1cccc(C(=O)O)c1,-9,44*,0,-6,57*,19*
CC1CCC(NC(=O)C2CCC(CNS(=O)(=O)c3cccc4nsnc34)CC2)CC1 (stereo not drawn),-6,0,1,2,nt,nt
O=C(NC(=S)Nc1ccc(S(=O)(=O)Nc2nccs2)cc1)c1cccnc1,-2,7,0,2,nt,nt
Cc1ccc2nc3c(cc(C#N)c(=O)n3-c3nccs3)c(=O)n2c1,-1,1,1,2,nt,nt
COc1ccc(-c2csc3ncnc(N4CCN(C(=O)c5ccco5)CC4)c23)cc1,-2,0,-1,-11,nt,nt
C/C(=N\NC(=O)c1nnn(-c2nonc2N)c1C)c1ccc(-c2ccccc2)cc1,-3,0,-1,-1,nt,nt
O=C(O)CCCc1ccc2ccc3cccc4ccc1c2c34,-5,47*,4,-16,27,7.5*
CCOC(=O)c1c(NC(=O)C(C)Sc2nnc(C)c(=O)[nH]2)sc2c1CCCC2 (stereo not drawn),-4,69*,1,-8,66*,30*
O=C(O)c1cccc(N2C(=O)C3C4C=CC(C4=C(c4ccccc4)c4ccccc4)C3C2=O)c1 (stereo not drawn),-1,35*,-1,-38,47*,12*
Cc1ccc(-n2nnnc2SCC(=O)NC(C(=O)O)(c2ccccc2)c2ccccc2)cc1C,-5,38*,0,-16,38*,10*
c1ccc2cc(C3OCC4(CCCC4)CO3)ccc2c1,-9,2,1,15,nt,nt
COc1cccc(CNc2ccc(S(=O)(=O)Nc3nccs3)cc2)c1O,-4,19,-1,-30,nt,nt
O=S(=O)(Nc1nccs1)c1ccc(NCc2cc(Br)cc(Br)c2O)cc1,-6,58*,-1,-9,41*,14*
COc1ccc(/C=C2/SC(=S)NC2=O)cc1OCc1ccccc1,-3,30,-1,-4,nt,nt
COc1ccc(S(=O)(=O)NCCc2ccc(F)cc2)cc1,-6,-5,-1,-4,nt,nt
CCc1nnc(NS(=O)(=O)c2ccc(NC(=O)c3ccccc3C)cc2)s1,-6,23,-2,-23,nt,nt
O=C(COC(=O)/C=C/c1ccc([N+](=O)[O-])cc1)Nc1ccc(F)cc1,-4,4,0,3,nt,nt
Cc1ccc(F)c(NC(=O)/C(C#N)=C(\O)c2ccc(C(C)(C)C)cc2)c1,-12,89*,3,-57,90*,61*
CN1C2CCC1CC(NC(=O)c1ccc(Cl)cc1)C2 (stereo not drawn),-8,-3,0,13,nt,nt
C=CCOc1ccc(/C=C2\SC(=S)N(NS(=O)(=O)c3ccccc3)C2=O)cc1,-4,88*,1,-50,79*,46*
SMILES,MsrA act,rCAG binder,MsrA inhibitor,sPLA2-III inh,rCAG binder conf,DNA CAG counter
O=C(O)CN1C(=O)/C(=C\c2cc(Br)ccc2OCc2ccc(Cl)cc2)SC1=S,-1,88*,0,-18,94*,74*
O=C(O)c1ccc(Cl)c(S(=O)(=O)N(Cc2ccccc2)c2ccc(F)cc2)c1,1,54*,-1,-25,48*,13*
COC(=O)c1sc(-c2ccc(C(C)(C)C)cc2)cc1NC(=O)CSCC(=O)O,-3,62*,2,-17,68*,25*
COc1cc(-c2cc(C(=O)Nc3ccc(S(=O)(=O)Nc4ncccn4)cc3)c3ccccc3n2)cc(OC)c1OC,-1,5,-1,-6,nt,nt
CCc1ccc(Nc2ccc(C(N)=O)cc2[N+](=O)[O-])cc1,-4,6,4,4,nt,nt
Cc1ccc(C(=O)N2CCC(C(N)=O)CC2)cc1C,-1,-2,0,-1,nt,nt
CC(C)(C)c1ccc(OC(=O)Nc2ccc(O)c(C(=O)O)c2)cc1,-4,54*,-1,-21,37*,11*
NC(=O)c1ccccc1NC(=O)c1ccccc1Cl,-4,5,0,5,nt,nt
Cc1ccc(S(=O)(=O)N2C[C@@H]3c4ccccc4N(S(=O)(=O)c4ccc(C)cc4)[C@@H]3[C@@H](C)C2CC(=O)c2ccccc2)cc1 (stereo partly drawn),-6,15,2,7,nt,nt
O=C(O)c1ccc(Cl)c(S(=O)(=O)N(Cc2ccccc2)c2ccccc2Cl)c1,-3,73*,0,-45,68*,22*
Cc1ccc2[nH]c(=O)c(CN(CCc3ccccc3)C(c3nnnn3Cc3ccco3)C(C)C)cc2c1 (stereo not drawn),0,37*,2,-4,12,8.1*
Cc1ccc2nc(-c3ccc(NC(=O)COCC(=O)O)cc3)sc2c1,-5,42*,4.5*,-3,34,8.3*
S=c1[nH]nc(-c2ccco2)n1/N=C/c1ccc(Cl)c(Cl)c1,-8,41*,3,11,40*,10*
O=C1OC(c2ccccc2)=N/C1=C\C=C\c1ccccc1[N+](=O)[O-],-7,12,2,-4,nt,nt
CCn1c2ccccc2c2cc(NC(=O)c3ccccc3-c3ccccc3C(=O)O)ccc21,-2,75*,0,-26,65*,26*
FC(F)(F)c1cccc(CNC2CCN(Cc3ccccc3)CC2)c1,-8,-6,0,5,nt,nt
O=C(O)c1cccc(NC(=S)N/N=C/c2ccccc2OCc2cccc(Br)c2)c1,-1,77*,1,-2,79*,45*
Cc1ccc([C@H]2C(C(=O)O)=C[C@@H](C(C)(C)C)N2S(=O)(=O)c2ccc(C)cc2)cc1,1,42*,1,-9,34,12*
Cc1ccc(S(=O)(=O)N2[C@@H](c3ccccc3)C(C(=O)O)=CC[C@H]2c2ccc(C(C)C)cc2)cc1,-2,81*,0,-43,78*,41*
O=C(Nc1ccccc1C(=O)Nc1ccccc1C(=O)O)c1ccccc1,0,73*,1,-42,66*,26*
FC(F)(F)c1cccc(-c2ccc(/C=N/Nc3nncc(-c4ccccc4)n3)o2)c1,-6,1,0,-3,nt,nt
COCC(=O)Nc1sc2c(c1C(=O)OC)CCCC2,-3,4,0,1,nt,nt
O=S(=O)(NC1=NCCCCC1)c1ccc2sc(NS(=O)(=O)c3ccc4ccccc4c3)nc2c1,-3,56*,3,-39,63*,28*
